Bioassay records as filed in PubChem BioAssay.
UBC9 SUMO inh – blocks human SUMOylation mediated by UBC9; HTRF SUMOylation assay, SAE1/SAE2 + UBC9, in vitro; P63279; inhibition, % at 35 µM; 290,000 compounds, 0.36% hits; in the data active = inhibition above about 50%, passing the limit was not always enough
14-3-3 Bad inh – disrupts binding of bovine 14-3-3 zeta to phospho-Bad peptide; P63103; TR-FRET 14-3-3zeta/Dy647-pBad peptide displacement, 1 h; inhibition, % at 21.7 µM; 220,000 compounds, 0.71% hits;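 active = inhibition above about 70%, limit read from the data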;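 note: 0% = full 14-3-3 plus peptide FRET controls and 100% = background without 14-3-3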
p47phox inh – p47phox (human) inhibition; inhibition, % at 24.7 µM; 220,000 compounds, 0.53% hits; AID 1274; p47phox/p22phox peptide binding, fluorescence polarization, 2 h;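 note: 0% = p47phox with labelled peptide and 100% = labelled peptide alone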
eIF4E 4G PPI – eIF4E/eIF4G interaction inhibition in translation initiation; TR-FRET eIF4E-eIF4GI(517-606) binding, 2 h; 220,000 compounds, 0.37% hits; inhibition, % at 21.7 µM; P63073+Q04637; AID 782;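 note: 0% = full FRET control wells and 100% = background wells lacking eIF4GI fragment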
Starred values were filed as active, the others as inactive; / = not tested or not shown; + = active, no number; [ ] = dose if it differs, or a comment. Most compounds without a hit are left out; they make up all but 1.3% or so of the library.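 Rule for the calls, unless noted: active = inhibition above about 30% (limit read from the data); inactive = the rest.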

SMILES | UBC9 SUMO inh | 14-3-3 Bad inh | p47phox inh | eIF4E 4G PPI
Cc1ccc(C(=O)N/C(=C\c2ccccc2)C(=O)OCc2ccccc2)cc1 | 3.8 | -12.6 | -7.7 | 2.2
Cc1[nH][nH]c(=O)c1C(c1c(C)[nH][nH]c1=O)c1cn(Cc2ccccc2Cl)c2ccccc12 | 70.0* | -8.0 | -13.0 | -0.6
CC(=O)N1CCc2cc(C(=O)CN3CCCCC3)ccc21 | 9.2 | -7.0 | -0.8 | -0.2
Cc1cc(Br)ccc1OCCOCCN1CCCC1 | 3.2 | / | / | /
COc1ccc2c(c1)nc(SCC(=O)c1cccs1)n2C | -9.7 | 70.5* | -3.7 | 9.8
CCCCNC(c1ccccc1)c1ccncc1 (configuration not stated) | 16.7 | 71.2* | -6.4 | 8.6
N#Cc1cc2c(=O)n3ccccc3nc2n(Cc2ccco2)c1=NC(=O)c1ccco1 | 51.9* | -17.1 | -13.0 | 9.2
Cn1c(C(C#N)C2=C(Cl)C(=O)N(c3ccccc3)C2=O)nc2ccccc21 (configuration not stated) | 11.4 | 9.6 | 47.8* | -16.7
Cc1cc(C)n(-c2nc3ccccc3c(=O)n2OCc2ccc(Cl)cc2)n1 | -19.7 | -5.3 | -0.6 | -0.1
Cc1ccsc1/C=N/n1c(-c2cccnc2)n[nH]c1=S | -4.4 | -0.8 | -9.0 | 34.6*
CC(=O)Nc1ccccc1C(=O)C(=O)Nc1ccc(C(=O)NCC2CCCO2)cc1 (configuration not stated) | -1.1 | -2.8 | 5.5 | 3.3
O=S1(=O)CC/C(=N/Nc2ccccn2)c2cc(F)ccc21 | 9.6 | -9.7 | -8.0 | 1.8
CCOc1cc(/C=N/NC(=O)Nc2ccccc2)ccc1O | 17.2 | -1.3 | 74.9* | 0.2
COc1ccc(NS(=O)(=O)c2ccc(N3CCOCC3)c(NC(=O)c3cccc(F)c3)c2)cc1 | 20.0 | 11.9 | 50.5* | -5.0
S=c1[nH]nc(-c2ccco2)n1/N=C/c1ccc(Cl)cc1Cl | -22.0 | 16.0 | -0.3 | 49.4*
O=C1c2ccccc2-c2nnc(-c3ccc(O)cc3)cc21 | -17.1 | -9.5 | -9.2 | 0.9
CCOCCCNC(=O)CCn1nc(-c2ccc(Cl)cc2)ccc1=O | -1.6 | / | / | /
O=C(NCc1ccc(Cl)cc1)c1ccc(CNc2c(N3CCOCC3)c(=O)c2=O)cc1 | 6.8 | 3.5 | 2.6 | -7.2
CCCCNCCOCCSc1ccc(Cl)cc1 | 11.6 | 49.5 | -10.0 | 5.3
CSc1ccc(/C=N/Nc2cccc(C(=O)O)c2)cc1 | 34.8 | 85.4* | -31.9 | 34.5*
COc1ccccc1CNC(=O)CN(C)S(=O)(=O)c1cccc2cccnc12 | 3.3 | 4.6 | 1.0 | 95.5*
CCOc1ccc(C(=O)NCC(c2cccs2)N(C)C)cc1OCC (configuration not stated) | -11.2 | 2.4 | -6.5 | 1.6
Cc1ccccc1S(=O)(=O)Nc1ncnc2ccccc12 | 4.3 | / | / | /
O=C(c1cccnc1)N1CCN(CCCc2ccccc2)CC1 | 18.2 | 72.2* | -3.7 | 7.6
CCOC(=O)N1CCC(N2CCN(S(=O)(=O)c3ccc([N+](=O)[O-])cc3)CC2)CC1 | 3.4 | 18.5 | 7.2 | -6.3
SMILES | UBC9 SUMO inh | 14-3-3 Bad inh | p47phox inh | eIF4E 4G PPI
Cc1ccc2[nH]c3c(c2c1)CN(C(=O)CN1c2ccc(F)cc2CCC1C)CC3 (configuration not stated) | -3.3 | -3.0 | 196.3* | -10.4
CCC(C)C(NC(N)=O)C(=O)Nc1ccc(OCc2ccccc2)cc1 (configuration not stated) | 27.6 | 3.6 | 10.0 | -7.0
O=C(Cn1c2ccc(F)cc2c2nc3n(c(=O)c21)CCS3)Nc1ccccc1F | 13.4 | 26.1 | 5.4 | 4.7
O=C1C2=C(SCCS2)C(=O)N1CCCO | 2.8 | -5.7 | 72.3* | 0.7
CCCCCCCCOC(=O)c1c(CSC(=N)N)n(C)c2cc(Br)c(OC(C)=O)cc12 | -61.0 | 85.2* | 87.5* | -1.9
O=C(CSc1ccsc1[N+](=O)[O-])Nc1cccc(F)c1 | 26.3 | 51.2 | -11.4 | 49.9*
C=CCn1c(SCC(=O)Nc2ccccc2OC)nnc1-c1ccccn1 | 2.6 | 79.1* | -10.3 | -5.2
O=C(O)CC(CC(=O)N1CCN(C(=O)c2ccco2)CC1)c1ccccc1 (configuration not stated) | -5.7 | / | / | /
Cc1nn(CC(=O)Nc2ccc3nc4n(c(=O)c3c2)CCCC4)c(C)c1[N+](=O)[O-] | 5.4 | / | / | /
c1ccc(Cc2ccc(OCCn3cncn3)cc2)cc1 | -1.3 | -0.8 | -6.7 | 14.6
CSc1cccc(NC(=S)NCCCN2CCN(c3ccc(F)cc3)CC2)c1 | -6.7 | -0.3 | -5.6 | 2.5
O=C(CN1C(=O)/C(=C2\SC(=S)N(CCS(=O)(=O)O)C2=O)c2ccccc21)Nc1cccc(Br)c1 | 56.5* | / | / | /
O=C(c1cccs1)N1CCN(CCCc2ccccc2)CC1 | 1.4 | 72.3* | -4.9 | 1.7
